Assay results as given in PubChem BioAssay AID2110 (National Center for Advancing Translational Sciences (NCATS), 2009).
Where “and” joins values, the source holds several entries; their conditions need not be identical. Equal values may be shown once. Records with an inconclusive call do not appear. Calls of active or inactive are those of the source. Calls come from the whole dose curve; as a rule, active = well fitted curve in either direction with a large enough effect; inconclusive = small, poorly fitted or top-dose-only effect; inactive = no such curve, though single readings can be large or run the other way.

The compounds below were run against Lysosomal alpha-glucosidase (Homo sapiens) (UniProt P10253) (assay: Confirmation of Inhibitors and Activators of Purified Human alpha-Glucosidase Using an Alternate Red Fluorescent Susbtrate). Settings: purified enzyme, red fluorogenic substrate; series mostly up to 63.4 µM; activity change, negative = inhibition: at the top concentration.
Text: NIH Chemical Genomics Center [NCGC]
NIH Molecular Libraries Probe Production centers Network [MLPCN]
Assay Submitter (PI): Wei Zheng
Alpha-glucosidase is responsible for hydrolysis of terminal, non-reducing 1,4-linked alpha-D-glucose residues with release of alpha-D-glucose. It is a lysosomal hydrolase that is required for the degradation of a small percentage (1-3%) of cellular glycogen in human. Deficiency of this enzyme results in glycogen-storage disease type II (GSDII), also referred to as Pompe disease, an autosomal recessive disorder. Structurally normal glycogen is accumulated in lysosomes and cytoplasm in affected patients, primarily in muscle tissues. Excessive glycogen storage within lysosomes may interrupt normal functioning of other organelles and leads to cellular injury. In turn, this leads to enlargement and dysfunction of the entire organ involved (eg, cardiomyopathy and muscle weakness).
It has reported that the improper folding and trafficking of alpha-glucosidase resultinged from the genetic mutations may account for a significant number of Pomrope patients. […] We optimized this alpha-glucosidase assay in 1536-well plate format for identifying the novel small molecule inhibitors with the structures other than the sugar analogs in order to develop the new pharmacological chaperones. This assay attempted to confirm hits from the primary screening using an alternate fluor than the primary screen used.
NCGC Assay Protocol Summary:
This is a fluorogenic enzyme assay with resorufin-alpha-D-pyranoside as the substrate and recombinant human alpha-glucosidase as the enzyme preparation. Upon the hydrolysis of this fluorogenic substrate, the resulting product, resorufin, can be excited at 573 nm and emits at 610 nm which can be detected by a standard fluorescence plate reader. Data were normalized to the controls for basal activity (without enzyme) and 100% activity (with enzyme). The AC50 values were determined from concentration-response data modeled with the standard Hill equation.
Assay buffer: 50 mM citric acid (titrated with potassium phosphate to pH 5.0), 0.005% Tween-20, pH 5.0. (pH 5.0 is an optimal condition for this enzyme assay)
1536-well assay protocol for the human alpha-glucosidase:
(1) Add 2 ul/well of enzyme (4 nM final)
(2) Add 23 nL compounds in DMSO solution. The final titration was 0.7 nM to 77 uM.
(3) Add 1 ul of substrate (400 uM final)
(4) Incubate at room temperature for 20 min.
(5) Add 2 ul stop solution (1M NaOH and 1M Glycine mixture, pH 10)
(6) Detect the assay plate in a ViewLux plate reader (PerkinElmer) with Ex=365 nm and Em=440nm.
Keywords: Alpha-glucosidase, Pompe Disease, pharmacological chaperone, chaperone therapy, high throughput screening, alpha-glucosidase inhibitor, MLSMR, MLSCN, NIH Roadmap, qHTS and NCGC

Structure (SMILES)	Potency	activity change, negative = inhibition
CCCN1CNc2c(c(=O)[nH]c(=S)n2CCc2ccc(Cl)cc2)C1	11.2 µM (active)	–
O=C1Cc2cc(S(=O)(=O)N3CCN(c4ccc([N+](=O)[O-])cc4)CC3)ccc2N1	3.26 µM [inhibitor] (active)	–
CCCN1CNc2c(c(=O)[nH]c(=S)n2CCc2cccc(Cl)c2Cl)C1	0.158 µM (active)	–
CC(=O)c1ccc(N2CCN(S(=O)(=O)c3ccc4c(c3)n(C)c(=O)n4C)CC2)cc1	–	-9.43% (inactive)
CC(=O)c1ccc(N2CCN(C(=O)c3ccc4c(c3)CC(=O)N4)CC2)cc1	–	-10.5% (inactive)
O=C1Cc2cc(S(=O)(=O)N3CCN(c4ccc(O)cc4)CC3)ccc2N1	2.37 µM [inhibitor] (active)	–
CCCN1CNc2c(c(=O)[nH]c(=S)n2CCc2cccs2)C1	7.94 µM (active)	–
CCCN1CNc2c(c(=O)[nH]c(=S)n2CCc2ccc(OCC)c(OCC)c2)C1	1.78 µM (active)	–
COc1ccc(CCn2c(=S)[nH]c(=O)c3nccnc32)cc1OC	–	-4.4% (inactive)
CCCN1CNc2c(c(=O)[nH]c(=S)n2CCc2cccc(OC)c2)C1	2.51 µM (active)	–
CC(=O)Nc1ccc(S(=O)(=O)N2CCN(c3ccc(C(C)=O)cc3)CC2)cc1	–	-7.47% (inactive)
COc1ccc(CCn2c3c(c(=O)[nH]c2=S)CN(C(C)C)CN3)cc1OC	11.2 µM (active)	–
Cc1ccc(N2CCN(S(=O)(=O)c3ccc4c(c3)CC(=O)N4)CC2)cc1	–	-18.6% [at 130 µM] (inactive)
CCCN1CNc2c(c(=O)[nH]c(=S)n2CCc2cc(C)ccc2C)C1	3.16 µM (active)	–
COc1ccc(CCn2c(=S)[nH]c(=O)c3[nH]cnc32)cc1OC	–	11.1% (inactive)
COc1ccc(C#Cc2cnc(Cl)c3cncnc23)cc1OC	–	1.22% (inactive)
CCCN1CNc2c(c(=O)[nH]c(=S)n2CCc2cccc(C)c2C)C1	1.12 µM (active)	–
CCCN1CNc2c(c(=O)[nH]c(=S)n2CCc2cc(OC)cc(OC)c2)C1	0.708 µM (active)	–
c1csc(-c2nc(NCC3CCCO3)c3ccccc3n2)c1 (stereo not given)	–	-0.393% [at 32.7 µM] (inactive)
OCC1NCC(O)C(O)C1O (stereo not given)	–	-95.2% (inactive)

Structure (SMILES)	Potency	activity change, negative = inhibition
CCCN1CNc2c(c(=O)[nH]c(=S)n2CCc2cc(Cl)ccc2Cl)C1	0.794 µM (active)	–
O=S(=O)(c1ccc(Cl)cc1)N1CCN(c2nc(-c3cccs3)nc3ccccc23)CC1	–	-7.19% (inactive)
O=Cc1ccc(N2CCN(S(=O)(=O)c3ccc4c(c3)CC(=O)N4)CC2)cc1	4.11 µM [inhibitor] (active)	–
CCCN1CNc2c(c(=O)[nH]c(=S)n2CCc2ccccc2OC)C1	11.2 µM (active)	–
O=c1[nH]cc(C#Cc2ccccc2)c2ncncc12	–	-9.19% (inactive)
OC[C@H]1NC[C@@H](O)[C@@H]1O	–	-83.5% (inactive)
Nc1nc(N)c2nc(-c3ccccc3)c(N)nc2n1	–	0.18% (inactive)
CC(=O)c1ccc(N2CCN(S(=O)(=O)c3ccc4c(c3)C(=O)OC4)CC2)cc1	–	0.0821% (inactive)
CC(=O)c1ccc(N2CCN(S(=O)(=O)c3ccc4c(c3)CCCC(=O)N4)CC2)cc1	–	-0.651% (inactive)
CC(=O)c1ccc(N2CCN(S(=O)(=O)c3ccc4c(c3)C(Cl)(Cl)C(=O)N4)CC2)cc1	41.1 µM [inhibitor] (active)	–
O=c1[nH]cc(CCc2ccccc2)c2ncncc12	–	-2.36% (inactive)
CCCN1CNc2c(c(=O)[nH]c(=S)n2CCc2c(OC)cccc2OC)C1	14.1 µM (active)	–
CC(O)[C@@H](O)[C@H]1CNc2nc(N)[nH]c(=O)c2N1 (stereo not given in full)	–	16% (inactive)
CCCN1CNc2c(c(=O)[nH]c(=S)n2CCc2ccc(C)cc2C)C1	2.82 µM (active)	–
CCCN1CNc2c(c(=O)[nH]c(=O)n2CCc2ccc(OC)c(OC)c2)C1	14.1 µM (active)	–
CCCCN1C[C@H](O)[C@@H](O)[C@H](O)[C@H]1CO	–	-96.3% (inactive)
O=C1Cc2cc(S(=O)(=O)N3CCNCC3)ccc2N1	–	-15.6% (inactive)
CC(=O)c1ccc(N2CCN(S(=O)(=O)c3cc4c(cc3Cl)NC(=O)C4)CC2)cc1	1.63 µM [inhibitor] (active) and 5.17 µM [inhibitor] (active)	–
CCCN1CNc2c(c(=O)[nH]c(=S)n2CCc2ccccc2C)C1	8.91 µM (active)	–
CCCN1CNc2c(c(=O)[nH]c(=S)n2CCc2ccc(Cl)c(Cl)c2)C1	2.24 µM (active)	–
